Test results as given in PubChem BioAssay (NCI).
This is part of a sample that, as a whole, favours compounds with a hit. Of some 83,000 tested, about 20% had one in any assay.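 Growth was measured after 48 h exposure to one concentration of compound in 96-well plates. Values under 10 count as active.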 A number with no mark means an inactive call. The source made the active and inactive calls.

Experiments:
Experiment in all cases: NCI-60 one-dose screen, 48 h (100 = growth as untreated, 0 = no growth, -100 = all killed)
Conditions in all cases: 10 µM unless noted
NCI-H23 lung = tested on: NCI-H23 lung
NCI-H226 lung = tested on: NCI-H226 lung
NCI-H322M lung = tested on: NCI-H322M lung
HOP-62 NSCLC = tested on: HOP-62 NSCLC
NCI-H460 lung = tested on: NCI-H460 lung
HOP-92 NSCLC = tested on: HOP-92 NSCLC
NCI-H522 lung = tested on: NCI-H522 lung
A549/ATCC NSCLC = tested on: A549/ATCC NSCLC
786-0 renal = tested on: 786-0 renal
COLO 205 colon = tested on: COLO 205 colon

| SMILES | growth (NCI-H23 lung) | growth (NCI-H226 lung) | growth (NCI-H322M lung) | growth (HOP-62 NSCLC) | growth (NCI-H460 lung) | growth (HOP-92 NSCLC) | growth (NCI-H522 lung) | growth (A549/ATCC NSCLC) | growth (786-0 renal) | growth (COLO 205 colon) |
| --- | --- | --- | --- | --- | --- | --- | --- | --- | --- | --- |
| COc1ccc(C(c2cc(OC)c(OC)c(OC)c2)n2cncn2)cc1O (stereo not given) | 39.9% | 73.4% | 51.5% | 32.2% | 9.82% (active) | 43.9% | 12.8% | 18.6% | 28.1% | -1.65% (active) |
| COc1ccc(/C(C)=C(\c2ccc(Cl)cc2)c2ccc(OCCCN(C)C)cc2)cc1 | 82.3% | 103% | 82.2% | 101% | 40.2% | 62.5% | 76.7% | 47.2% | 75.3% | 15% |
| O=C1CCc2c(sc3[nH]c(=S)n(-c4cc(C(F)(F)F)cc(C(F)(F)F)c4)c(=O)c23)C1 | -10.7% (active) | -19% (active) | 9.28% (active) | -27.1% (active) | 5% (active) | -61.8% (active) | -46.6% (active) | 5.85% (active) | 18.1% | -80% (active) |
| Cc1cc([N+](=O)[O-])ccc1NC(=O)c1ccc2c(c1)nc(-c1ccccc1)n2C1CCCCC1 | 91.5% | 93% | 80% | 91.8% | 87.3% | 117% | 63.1% | 78.8% | 86.7% | 73.2% |
| CNC1=C(Br)C(=O)c2c(C(=O)OC)c(C)nc(C)c2C1=O | 31.8% | 86.3% | 81.5% | 99.9% | 30.4% | 104% | 64.3% | 58.1% | 102% | 30.9% |
| COC(=O)CCc1c(/C=C2\N=C(c3ccc[nH]3)C=C2OC)[nH]c(C)c1C(=O)OCc1ccccc1 | 20.4% | 19.6% | 55.9% | -3.97% (active) | 12.4% | -9.37% (active) | -20.3% (active) | 11.9% | -26.2% (active) | 4.96% (active) |
| O=C(/C=C/c1ccco1)Nc1ncc(Cc2ccc(F)cc2)s1 | 23.4% | 51.8% | 47.2% | 25.8% | 6.54% (active) | 90.5% | -2.92% (active) | 23.9% | 38.4% | 4.77% (active) |
| Clc1ccc(C2=Nn3c(nnc3-c3cc(Cl)cc(Cl)c3Cl)SC2)cc1 | 65.8% | 75.3% | 71.4% | 16.2% | 16.4% | 55.6% | 21.4% | 58.2% | 3.83% (active) | 40.5% |
| COc1cc2cc(Oc3ccc(NC(=O)Nc4ccc(F)c(C(F)(F)F)c4)cc3)c(C)nc2cc1OCCN1CCCCC1 | 34.2% | 81.1% | 69.5% | 95.4% | -69.2% (active) | 33.5% | -66.6% (active) | -45.9% (active) | 61.9% | -64% (active) |
| COc1ccc(C2=NN(C=O)C(c3ccc(Oc4nc5c(c(=O)n(C)c(=O)n5C)n4C)c(OC)c3)C2)cc1 (stereo not given) | 80.7% | 82.4% | 76.6% | 87% | 99% | 95.2% | 92.9% | 56.6% | 103% | 91.5% |
| O=C(COc1ccc(/C=C2\Oc3ccccc3C2=O)cc1)Nc1nccs1 | 87.6% | 89.8% | 89.3% | 86.8% | 107% | 34.3% | -30.2% (active) | 97.5% | 88.1% | 107% |
| C/C(=N\NC(=O)c1ccc(C(C)(C)C)cc1)c1ccc(O)cc1O | 23.7% | 25.6% | 25.5% | 20.9% | 3.99% (active) | 59.3% | 27.5% | 21.5% | 15.3% | 7.24% (active) |
| COC(=O)c1c(C)nc(C)c2c1C(=O)C(Br)=C(NCCN1CCOCC1)C2=O | 89% | 107% | 96.2% | 133% | 88.6% | 118% | 102% | 98.6% | 101% | 56.5% |
